High-throughput results as filed in PubChem BioAssay.
Luc counter – Counterscreen for Luciferase (Kinase-Glo TM) Inhibition; Potency, µM (titrated, usually from 38.3 µM), usual class: inhibitors; AID 1379, 2008; Kinase-Glo luciferase, ATP luminescence, 8 min; 200,000 tested, 0.28% active; note: nearly all actives have a fitted effect of over 60% in size
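Recombinant Kinase-Glo luciferase, 10 uM ATP (linear range), luciferin; imidazole pH 7.2 / KCl / MgCl2 / Tween / BSA buffer; 8 min RT; luminescence.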
Rab9 prom act – qHTS Assay for Rab9 Promoter Activators | 320,000 tested, 2.8% active | Huh7 Rab9 promoter-luciferase reporter, luminescence, 24 h | Potency, µM (highest dose often 9.22 µM), most hits filed as activators; note: nearly all actives have a fitted effect of over 60% in size
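Huh7 reporter line, Rab9 promoter upstream of luciferase. Compound exposure 24 h at 37 °C in reduced-serum medium with 10% FBS. Read-out: luminescence.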
FLuc modulator – qHTS profiling assay for firefly luciferase inhibitor/activator using purifed enzyme and Km concentrations of substrates (counterscreen for miR-21 project); Luciferin 4-monooxygenase (Photinus pyralis), P08659; Potency, µM (doses to about 57.5 µM), usual class: inhibitors; purified FLuc, Km substrates, luminescence inhibition; 360,000 tested, 6.9% active; AID 588342, 2011; note: nearly all actives have a fitted effect of over 55% in size
Target sequence (P08659 whole entry, looked up): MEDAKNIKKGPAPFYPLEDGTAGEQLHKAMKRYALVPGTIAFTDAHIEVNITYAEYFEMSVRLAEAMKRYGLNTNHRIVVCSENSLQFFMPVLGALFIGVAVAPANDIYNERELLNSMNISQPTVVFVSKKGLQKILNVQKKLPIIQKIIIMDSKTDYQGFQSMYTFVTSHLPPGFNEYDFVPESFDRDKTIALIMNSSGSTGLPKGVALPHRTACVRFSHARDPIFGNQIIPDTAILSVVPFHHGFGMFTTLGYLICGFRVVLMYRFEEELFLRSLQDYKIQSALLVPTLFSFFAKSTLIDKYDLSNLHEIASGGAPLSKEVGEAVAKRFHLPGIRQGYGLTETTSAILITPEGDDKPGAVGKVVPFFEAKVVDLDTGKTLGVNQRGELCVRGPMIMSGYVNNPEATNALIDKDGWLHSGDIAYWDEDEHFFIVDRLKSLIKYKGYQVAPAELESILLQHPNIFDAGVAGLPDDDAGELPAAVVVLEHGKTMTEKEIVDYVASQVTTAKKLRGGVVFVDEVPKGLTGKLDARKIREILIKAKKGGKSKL
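Purified P. pyralis luciferase, 10 nM final, with Km-level 10 uM D-luciferin and 10 uM ATP in 50 mM Tris acetate pH 7.5, 10 mM Mg acetate, 0.01% Tween-20, 0.05% BSA; 6-point qHTS titration about 60 µM downward; luminescence read.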
SMN2 splice enh – qHTS Assay for Enhancers of SMN2 Splice Variant Expression | HEK293 SMN2-luciferase splicing reporter, luminescence, 30-36 h | Potency, µM (doses to about 46.1 µM), actives largely listed as activators | 210,000 tested, 2.8% active; note: nearly all actives have a fitted effect of over 55% in size
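qHTS luciferase splicing reporter: luminescence rises when SMN2 exon 7 is included in transfected HEK293 cells. Compound exposure lasted 30-36 h at 37C, with 4.5 mM final sodium butyrate as control, followed by a ONE-Glo read.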
NPC1 promoter act – qHTS Assay for NPC1 Promoter Activators | Huh7 NPC1 promoter luciferase reporter, 24 h | Potency, µM (doses to about 9.22 µM), actives largely listed as activators | 320,000 tested, 2.4% active | AID 485313, 2010; note: nearly all actives have a fitted effect of over 60% in size
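Stably transfected Huh7 (NPC1 promoter→luciferase), 1500 cells/well in Opti-MEM + 10% FBS, 2 h settle, then compound 24 h at 37 °C. Luminescence after 10 min with Amplite reagent.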
ELG1 genotoxic – qHTS screen for small molecules that induce genotoxicity in human embryonic kidney (HEK293T) cells expressing luciferase-tagged ELG1; HEK293T ELG1-luciferase reporter, luminescence, 16 h; Potency, µM (top dose mostly 46 µM), actives largely listed as activators; 330,000 tested, 1.3% active; note: nearly all actives have a fitted effect of over 60% in size
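Cells (2,000/well) expressing the ELG1-luciferase fusion are dosed by pin tool and kept 16 hr at 37 °C, 5% CO2. Signal comes from ONE-Glo luciferase reagent after 30 min at room temperature.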
Hits are given with their value; [ ] = remark or other dose. Rows were chosen to be rich in hits. Some 7.4% of all compounds tested hit in one or more screens of this group. Calls come from the whole dose curve; as a rule, active = well fitted curve in the direction sought with a large enough effect; inconclusive = small, poorly fitted or top-dose-only effect, or another doubt; inactive = no such curve, though single readings can be large; an effect the other way counts as inactive or inconclusive.

COc1ccccc1C(=O)NCCC(=O)Nc1nc2ccccc2[nH]1 was read as Rab9 prom act inactive, FLuc modulator inactive, NPC1 promoter act inactive and ELG1 genotoxic 23µM.
For Cc1nc2ccccc2c2oc(C(=O)NCCN3CCCCC3C)cc12 (stereo not given) the results were Luc counter inactive, Rab9 prom act inactive, FLuc modulator inactive, SMN2 splice enh inactive, NPC1 promoter act inactive and ELG1 genotoxic inactive.
`COc1ccccc1NC(=O)C1=C(C)Nc2nc(SC)nn2C1c1ccccc1Cl` (stereo not given) gave FLuc modulator inactive and SMN2 splice enh inactive.
Screening CN(C)C(=O)Nc1cnc2ccccc2c1 returned Luc counter inactive, Rab9 prom act inactive, FLuc modulator inactive, SMN2 splice enh inactive, NPC1 promoter act inactive and ELG1 genotoxic inactive.
For COc1ccc(OC)c(CCNC(=O)c2nc(-c3ccc(Cl)cc3)n3c2CCCCC3)c1 the results were FLuc modulator inactive.
Screening Cc1nc2oc3ccccc3c(=O)c2cc1C(=O)O returned Rab9 prom act inactive[1.84 µM], FLuc modulator inactive, NPC1 promoter act inactive and ELG1 genotoxic inactive.
Screening O=C1N/C(=C\c2ccc(O)cc2)C(=O)c2ccccc21 returned Luc counter 13µM, Rab9 prom act inactive, FLuc modulator 1.2µM, SMN2 splice enh inactive, NPC1 promoter act inactive and ELG1 genotoxic inconclusive.
`Cn1c(=O)n(C)c2cc(N3CCOCC3)c(NC(=O)c3ccc(C(C)(C)C)cc3)cc21` gave FLuc modulator inactive and SMN2 splice enh inconclusive.
`C=CCC1(CC=C)CCCN1C(=O)C1CCC(=O)N(CCc2ccc(OC)cc2)C1` (stereo not given) gave Rab9 prom act 2.5µM, FLuc modulator 11µM, NPC1 promoter act 2.5µM and ELG1 genotoxic inconclusive.
Screening CCOC(=O)c1sc(NC(=O)CSc2nccn2C)nc1C returned Rab9 prom act inconclusive, FLuc modulator inconclusive, NPC1 promoter act inconclusive and ELG1 genotoxic 21µM.
Screening CC1CCCC(C)N1C(=O)c1cc(-c2ccco2)on1 (stereo not given) returned Rab9 prom act inactive, FLuc modulator inactive, NPC1 promoter act inactive and ELG1 genotoxic inactive.
Cc1ccnc(NC(=O)Nc2ccc(F)cc2)c1 was read as Luc counter inactive, Rab9 prom act 0.56µM, FLuc modulator 1.9µM, SMN2 splice enh 13µM, NPC1 promoter act 1.4µM and ELG1 genotoxic inconclusive.
`Brc1csc(C=Nc2ccc3c(c2)OCCOCCOCCOCCO3)c1` gave Luc counter inactive, Rab9 prom act inactive, FLuc modulator inactive, SMN2 splice enh inactive, NPC1 promoter act inactive and ELG1 genotoxic inactive.
For Cc1nn(S(=O)(=O)c2ccc(C(C)C)cc2)c(C)c1S(=O)(=O)N1CCCCC1 the results were FLuc modulator inactive.
`CSc1cccc(NC(=O)c2ccc3c(c2)CCCN3S(C)(=O)=O)c1` gave FLuc modulator 12µM and SMN2 splice enh inactive.
`Cc1ccc2c(c1)-c1c(cnn1CC(=O)N1CCN(c3cccc(C(F)(F)F)c3)CC1)CO2` gave FLuc modulator inactive and SMN2 splice enh inactive.
COc1cc(OC)c(C(=O)/C=C/c2ccc(OCc3ccccc3)c(OC)c2)c(OC)c1 was read as Rab9 prom act inactive, FLuc modulator inactive, NPC1 promoter act inactive and ELG1 genotoxic inactive.
Screening COc1cccc(Nc2cc(C)c3ccccc3n2)c1 returned Rab9 prom act inactive[1.84 µM], FLuc modulator 23.9µM, NPC1 promoter act inactive and ELG1 genotoxic inconclusive.
COC(=O)c1ccc(NN=Nc2ccc(C)cc2)cc1 was read as Luc counter inactive, Rab9 prom act 1.1µM, FLuc modulator 6.7µM, SMN2 splice enh 11µM, NPC1 promoter act 0.79µM and ELG1 genotoxic inconclusive.
Screening Cn1cnc2c(=O)oc3ccc(S(=O)(=O)N4CCN(c5cccc(Cl)c5)CC4)cc3c21 returned FLuc modulator inactive.
For COc1ccc(N2C(=O)c3ccccc3NC2c2ccc(OC)c(Cn3nnc4ccccc43)c2)cc1 (stereo not given) the results were Luc counter inactive, Rab9 prom act inconclusive, FLuc modulator inactive, SMN2 splice enh 14µM, NPC1 promoter act inconclusive and ELG1 genotoxic inactive.
Screening COc1cc(-c2noc(C3CC(=O)N(c4cc(C)ccc4C)C3)n2)cc(OC)c1OC (stereo not given) returned FLuc modulator inactive.
For O=C(O)c1ccc2c(c1)C(=O)N(CCC1=CCCCC1)C2=O the results were Luc counter inactive, Rab9 prom act inactive, FLuc modulator inactive, SMN2 splice enh inactive, NPC1 promoter act inactive and ELG1 genotoxic inactive.
`O=C(Oc1ccc(-c2cnc3ccccc3n2)cc1)c1ccc(Br)o1` gave Luc counter inactive, Rab9 prom act inactive, FLuc modulator inconclusive, SMN2 splice enh inconclusive, NPC1 promoter act inconclusive and ELG1 genotoxic 9.2µM.
NC(=S)N/N=C/c1ccc(C23CC4CC(CC(C4)C2)C3)cc1 was read as Rab9 prom act inactive, FLuc modulator 21.3µM, NPC1 promoter act inactive and ELG1 genotoxic inconclusive.
O=c1[nH]c2ccccc2c2cn(-c3ccccc3)nc12 was read as Rab9 prom act inconclusive, FLuc modulator 13.5µM, NPC1 promoter act 2.82µM and ELG1 genotoxic inconclusive.
For Cc1ccc(CNC(=O)c2nnn(Cc3ccc(F)cc3)c2N)cc1 the results were FLuc modulator inactive and SMN2 splice enh inactive.
O=C(CSc1nnc(NC(=O)c2ccc(F)cc2F)s1)NC1CCCC1 was read as Rab9 prom act inconclusive, FLuc modulator 4.3µM, NPC1 promoter act inconclusive and ELG1 genotoxic inconclusive.
For O=C(/C(=C\c1ccccc1)c1nc2ccccc2[nH]1)c1ccc(Cl)cc1 the results were Luc counter inactive, Rab9 prom act inconclusive, FLuc modulator inactive, SMN2 splice enh inactive, NPC1 promoter act 2.82µM and ELG1 genotoxic inconclusive.
For COc1cccc(NC(=O)c2cccc(OC)c2OC)c1 the results were Luc counter inactive, Rab9 prom act inconclusive, FLuc modulator 21µM, SMN2 splice enh 16µM, NPC1 promoter act inconclusive and ELG1 genotoxic 10µM.
Fc1ccc(-c2cc(-c3cccs3)cc(-c3ccccc3)n2)cc1 was read as Rab9 prom act inactive, FLuc modulator inactive, NPC1 promoter act inactive and ELG1 genotoxic inactive.
Screening Cc1ccccc1NC(=O)Nc1nnc(N2CCCCCC2)s1 returned FLuc modulator inactive.
For O=C(NC1CC(=O)N(c2ccc(Cl)cc2)C1)c1cccs1 (stereo not given) the results were FLuc modulator inactive.
Screening O=C(/C=C/c1ccc(F)cc1)NC(=S)N1CCN(c2ccccn2)CC1 returned Rab9 prom act 2.5µM, FLuc modulator 21µM, NPC1 promoter act inconclusive and ELG1 genotoxic inactive.
`Cc1ccc2nc(SCC(=O)N3CCN(c4ccccc4)CC3)[nH]c2c1` gave Rab9 prom act inactive, FLuc modulator inactive, NPC1 promoter act inactive and ELG1 genotoxic inactive.
